Drawing on PubChem BioAssay (NCI), this text covers growth for ten molecules.

Test systems include HCT-15 colon; HT29 colon; SNB-19 CNS; U251 CNS; PC-3 prostate; SK-MEL-5 melanoma; UACC-62 melanoma; LOX IMVI melanoma; SK-MEL-28 melanoma; SK-MEL-2 melanoma; EKVX NSCLC; SN12C renal; UO-31 renal; TK-10 renal; ACHN renal; CAKI-1 renal; A498 renal; CCRF-CEM leukemia; MOLT-4 leukemia; SNB-75 CNS.
Common to all, as to assay: NCI-60 one-dose screen, 48 h (100 = growth as untreated, 0 = no growth, -100 = all killed)
Holding throughout (conditions): 10 µM unless noted

SMILES strings stand for the structures. Compounds without any hit were thinned out: in the full panel of roughly 83,000, 20% have a hit.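 Cells were grown in 96-well plates and exposed to the test compound at a single concentration for 48 hours; results are reported as percent growth, with values below 10 considered active.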 Unmarked numbers belong to inactive results. Activity calls are given as the source filed them.

As for `CC(=O)N1CCN(c2ccc(OCC3CO[C@](Cn4ccnc4)(c4ccc(Cl)cc4Cl)O3)cc2)CC1` (stereo partly drawn), the growth with HCT-15 colon was 75%; with HT29 colon, 80.6%; with SNB-19 CNS, 97.2%; in the test with U251 CNS, 87.4%; with PC-3 prostate, 76.5%; with SK-MEL-5 melanoma it was 14.5%. Further, the growth in the test with UACC-62 melanoma was 57.2%; in the test with LOX IMVI melanoma, 91.6%; in the test with SK-MEL-28 melanoma it was 106%; in the test on SK-MEL-2 melanoma it was 86.8%; in the test with EKVX NSCLC, 87.9%; in the test with SN12C renal, 84.2%. Besides, the growth in the test on UO-31 renal was 53.7%; in the test on TK-10 renal, 101%; in the test with ACHN renal, 92.5%; in the test with CAKI-1 renal it was 79.6%; with A498 renal, 86.4%; in the test on CCRF-CEM leukemia it was 75.2%. In addition, the growth in the test with MOLT-4 leukemia is 77.4%.

With `CCCCCCNC(=O)Oc1ccc(/C(=C(\C)c2ccc(OC)cc2)c2ccc(OCCN3CCCCC3)cc2)cc1`, the growth is 2.35% (active) with HCT-15 colon; 4.52% (active) with HT29 colon; 83.9% with SNB-19 CNS; 54.4% in the test on U251 CNS; 54.1% with PC-3 prostate; 57.6% with SK-MEL-5 melanoma. The growth is 39.2% in the test with UACC-62 melanoma; 24.5% with LOX IMVI melanoma; 25.2% with SK-MEL-28 melanoma; 69.2% in the test with SK-MEL-2 melanoma; 74% with EKVX NSCLC; 74.3% in the test on SN12C renal. For the same molecule, the growth with UO-31 renal is 21.6%; with TK-10 renal, 102%; in the test with ACHN renal it was 84.2%; in the test on CAKI-1 renal, 72.3%; with A498 renal, 88.1%; in the test on CCRF-CEM leukemia, 66.5%.

Consider `C=C(C)[C@@H]1CC[C@]2(N=C=O)CC[C@]3(C)[C@H](CC[C@@H]4[C@@]5(C)Cc6c([nH]c7ccccc67)C(C)(C)[C@@H]5CC[C@]43C)[C@@H]12`, for which the growth with HCT-15 colon is 47%; in the test with HT29 colon, 98.5%; with SNB-75 CNS, 79.8%; in the test with SNB-19 CNS, 91.4%; in the test on U251 CNS, 65.4%; in the test with SK-MEL-5 melanoma, 101%. The growth was 101% in the test with UACC-62 melanoma; 87.7% in the test on LOX IMVI melanoma; 106% in the test on SK-MEL-28 melanoma; 108% in the test on SK-MEL-2 melanoma; 89% in the test on EKVX NSCLC; 72.4% in the test on SN12C renal. For the same molecule, the growth with UO-31 renal is 64.8%; in the test with TK-10 renal it was 21.1%; with ACHN renal it was 99%; in the test with CAKI-1 renal, 69.9%; in the test with A498 renal, 137%; in the test on CCRF-CEM leukemia, 67.6%. Moreover, in the test with MOLT-4 leukemia, the growth is 61.4%.

As to `COc1ccc(-c2ncnc3c2ncn3CC#CCCl)cc1`, the growth in the test on SNB-75 CNS was 93.5%.

On to `Cc1ccc(S(=O)(=O)N/N=C/C2(c3ccccc3)CC2)cc1`, for which the growth in the test with SNB-75 CNS was 88.2%.

In the case of `NCCCNc1nc2ccccc2c2c(=O)c3cc(C(F)(F)F)ccc3sc12`, the growth in the test with HT29 colon is -23.4% (active); with SNB-75 CNS, 60.1%; in the test on SNB-19 CNS it was 30.4%; in the test on U251 CNS, -55.7% (active); in the test on PC-3 prostate it was 37.3%; in the test on SK-MEL-5 melanoma, 45.8%. Further, the growth is 95.1% in the test on UACC-62 melanoma; -97.7% (active) with LOX IMVI melanoma; 81.2% in the test on SK-MEL-28 melanoma; 89.7% in the test with SK-MEL-2 melanoma; 71.6% in the test on EKVX NSCLC; 51.9% in the test on SN12C renal. The growth in the test with UO-31 renal is 31.9%; with TK-10 renal, 51.9%; in the test with ACHN renal, -10.8% (active); with CAKI-1 renal, -67.7% (active); with A498 renal, 23.6%; with CCRF-CEM leukemia, 5.18% (active). Besides, the growth in the test with MOLT-4 leukemia is -20.1% (active).

In the case of `CNC(C)[C@H]1CCC2C3CCC4C[C@@H](N(C)C(=O)c5ccccc5)CC[C@]4(C)C3CC[C@@]21C` (stereo partly drawn), the growth is -33.3% (active) with HT29 colon; 15.5% with SNB-75 CNS; 66.6% with SNB-19 CNS; 29.9% in the test on U251 CNS; 16.3% with PC-3 prostate; -74.2% (active) in the test with SK-MEL-5 melanoma. The growth was -66% (active) with UACC-62 melanoma; -52.2% (active) in the test with LOX IMVI melanoma; -71.4% (active) in the test on SK-MEL-28 melanoma; 24.5% with EKVX NSCLC; 34.6% in the test with SN12C renal; -9.71% (active) in the test on UO-31 renal. The growth with TK-10 renal is 65.4%; with ACHN renal it was 46.9%; with CAKI-1 renal it was 58.2%; in the test with A498 renal it was 57.3%; with CCRF-CEM leukemia it was 21.7%; in the test on MOLT-4 leukemia, 16.5%.

Regarding `COc1ccc(/C=C(/C#N)n2nnc3cccc(F)c32)cc1`, the growth in the test on HT29 colon is 1.29% (active); with SNB-75 CNS it was -43.5% (active); with SNB-19 CNS, 24.6%; in the test with U251 CNS, 14.3%; with PC-3 prostate, 27.1%; with SK-MEL-5 melanoma, -7.21% (active). In addition, the growth in the test on UACC-62 melanoma is 17.9%; in the test with LOX IMVI melanoma, 5.5% (active); in the test with EKVX NSCLC it was 36.8%; in the test on SN12C renal, 28.9%; in the test with UO-31 renal it was 26.2%; with TK-10 renal, 46.5%. Further, the growth in the test with ACHN renal was 31.5%; with CAKI-1 renal it was 22.8%; in the test on A498 renal, -7.93% (active); in the test with CCRF-CEM leukemia it was 21.3%; with MOLT-4 leukemia, 13.8%.

As for `c1ccc(CO[C@H]2CO[C@H]3[C@@H]2OC[C@@H]3Oc2ccc(Nc3ncnc4ccsc34)cc2)cc1`, the growth is 81.9% in the test on HT29 colon; 87.5% with SNB-75 CNS; 82.7% in the test with SNB-19 CNS; 81.9% in the test on U251 CNS; 80.3% in the test on PC-3 prostate; 9.33% (active) with SK-MEL-5 melanoma. Further, the growth was 59.9% with UACC-62 melanoma; 78.8% in the test on LOX IMVI melanoma; 88.9% in the test with SK-MEL-28 melanoma; 62.3% in the test with EKVX NSCLC; 69.3% with SN12C renal; 42% in the test on UO-31 renal. The growth with TK-10 renal was 99.6%; in the test with ACHN renal it was 72.1%; with A498 renal it was 33.2%; in the test with CCRF-CEM leukemia, 77.7%; with MOLT-4 leukemia it was 64.5%.

In the case of `S=c1nc(-c2ccccc2)oc(=NC2CCCCC2)n1C1CCCCC1`, the growth in the test with HT29 colon was 49.5%; with SNB-75 CNS, 68.2%; with SNB-19 CNS, 28.7%; with U251 CNS, 18.8%; in the test with PC-3 prostate it was 3.69% (active); with SK-MEL-5 melanoma, 66.1%. In addition, the growth was 70.9% with UACC-62 melanoma; 30.1% with LOX IMVI melanoma; 107% in the test with SK-MEL-28 melanoma; 37.9% with SK-MEL-2 melanoma; 24.4% in the test on EKVX NSCLC; 67.9% with SN12C renal. For the same molecule, the growth in the test with UO-31 renal was 46.5%; in the test on TK-10 renal, 32.8%; with ACHN renal it was 15.4%; in the test with CAKI-1 renal, 75.4%; in the test on A498 renal, 86.8%; in the test on CCRF-CEM leukemia it was -6.7% (active). Further, the growth in the test with MOLT-4 leukemia was 0.447% (active).
